Compound activity: PubChem, National Center for Advancing Translational Sciences (NCATS)
Rows were chosen to be rich in hits. Some 21% of all compounds tested hit in one or more screens of this group.
Cycloheximide cs: counter-screen hit for Shiga toxin inhibitors, cycloheximide | cell reporter, cycloheximide protein synthesis inhibition counterscreen | max response, % | 300,000 compounds, 12% hits | AID 2314; in the data active = max response mostly above about 13%, no sharp cut-off; inactive = mostly below about 14%; also: read at 38.3 µM for the half of the compounds with a filed dose
NS1 inh: inhibitors of influenza NS1 protein function. AID 2326. 270,000 compounds, 0.4% hits. Potency, µM (top dose mostly 46.1 µM); calls by dose curve; also: actives are rising curves; nearly all actives have a fitted effect of over 50% in size
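Recovery from NS1-induced slow growth read by OD600 in budding yeast switched to galactose assay medium (pH 6.0, -URA) at 1:100 dilution. Compound 23 nl per well; the matching strain lacking NS1 serves as control.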
Shiga toxin inh: inhibitors of Shiga toxin in Vero cells | Vero cells, Shiga toxin protein synthesis inhibition reporter | inhibition, % at 38.7 µM | 290,000 compounds, 9.2% hits | AID 2315; in the data active = inhibition mostly above about 28%, no sharp cut-off; inactive = mostly below about 43%
Giardia FBPA inh: blocks Giardia fructose-bisphosphate aldolase activity. A8B2U2. Potency, µM (series often up to 59.6 µM), actives largely listed as inhibitors. 290,000 compounds, 0.71% hits. purified Giardia FBPA; also: nearly all actives have a fitted effect of over 55% in size
Target sequence (A8B2U2 whole entry, looked up): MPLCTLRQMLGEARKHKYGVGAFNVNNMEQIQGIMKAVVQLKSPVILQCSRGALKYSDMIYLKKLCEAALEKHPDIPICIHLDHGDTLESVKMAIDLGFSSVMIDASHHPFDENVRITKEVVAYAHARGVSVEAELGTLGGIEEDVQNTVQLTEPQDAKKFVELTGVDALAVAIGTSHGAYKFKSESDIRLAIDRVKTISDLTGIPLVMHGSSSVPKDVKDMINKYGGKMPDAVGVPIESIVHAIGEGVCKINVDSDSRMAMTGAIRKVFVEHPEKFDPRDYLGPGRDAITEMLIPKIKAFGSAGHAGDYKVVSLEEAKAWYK
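40 nM FBPA preincubated 10 min at RT with compound (up to 57.5 uM final), then substrate plus GAPDH/TPI/NAD/arsenate coupling and diaphorase/resazurin added. Fluorescence read after 20 min at RT, 525/598 nm.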
Pf growth 96h: inhibits malaria parasite growth, 96 h; Potency, µM (doses to about 28.7 µM), usual class: inhibitors; 320,000 compounds, 6.9% hits; P. falciparum luciferase reporter growth, 96 h
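Readout is luminescence from an integrated firefly luciferase in P. falciparum. Red cells, 2% hematocrit and 0.05% parasitemia final, were cultured with compound through two parasite generations (96 hours) at 37 C, 5% CO2.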
Pf growth 48h: inhibits P. falciparum growth in the first generation, 48 h | P. falciparum luciferase growth in erythrocytes, 48 h | Potency, µM (titrated, usually from 28.7 µM), most hits filed as inhibitors | 310,000 compounds, 5.9% hits
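Here the parasites carry a stable luciferase gene and grow inside erythrocytes in Albumax-based RPMI medium with compound for one erythrocytic cycle. Activity is scored as loss of luminescent signal.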
Hits are given with their value; - = inactive; ? = inconclusive; . = no result given; + = active, no number; [ ] = remark or other dose. Unless noted, calls follow the shape of the dose curve; as a rule, active = well fitted curve in the direction sought with a large enough effect; inconclusive = small, poorly fitted or top-dose-only effect, or another doubt; inactive = no such curve, though single readings can be large; an effect the other way counts as inactive or inconclusive.

SMILES	Cycloheximide cs	NS1 inh	Shiga toxin inh	Giardia FBPA inh	Pf growth 96h	Pf growth 48h
O=C(Nc1ccc(F)cc1)Nc1ccc(N2CCOCC2)c2nonc12	18	-	-	-	-	-
CC1CCCCN1C(=O)CSCC(=O)Nc1nc(-c2cccs2)cs1 (stereo not given)	23.9	-	37.1	-	?	-
O=C(CSc1ncnc2c1oc1ccccc12)NCc1ccco1	30	-	51	-	-[5.75 µM]	-
O=C(NCCS(=O)(=O)N1CCN(c2ccc(F)cc2)CC1)C12CC3CC(CC(C3)C1)C2	.	.	.	.	-	12µM
Cc1c(C(=O)Nc2ccc3c(c2)OCO3)sc2nc(-c3ccccc3)cn12	-	-	-	-	?	13.1µM
NC(=S)N/N=C/c1cccc(/C=N/NC(N)=S)c1	-	-	-	?	-	-
Fc1ccccc1Nc1nc(-c2ccncc2)nc2ccccc12	-	-	-	-	?	?
Cc1ccccc1Nc1scc(-c2ccc(Cl)cc2)[n+]1-c1ccccc1C	-	.	-	-	?	?
C[Si](C)(C/C=C/CC[C@H](O)C1=CCCCC1=O)c1ccccc1	.	.	.	-	.	.
O=C(CC(Cc1ccccc1)C(=O)O)Nc1ccccc1 (stereo not given)	-	-	-	-	-	-
C=CCN1c2ccccc2[C@]23C[C@@H](C(=O)OC)N(S(=O)(=O)c4c(C)noc4C)C2=NC(C(=O)OC)=C(C(=O)OC)[C@H]13	.	.	.	-[12.9 µM]	.	.
CCc1cc(C(=O)Nc2nc(-c3ccccn3)cs2)sc1C	.	.	.	.	?	4.15µM
CCN(CC(=O)Nc1c(F)cccc1F)C(=O)C1CCCN(C(=O)c2ccc(Cl)cc2)C1 (stereo not given)	-	-	-	.	?	-
COc1ccc2oc(=O)c(N3C(=O)c4ccccc4C3=O)cc2c1	-	-	-	-	-	-
CCc1nc2cccnc2n1-c1ccc(CC(=O)O)cc1	-	-	-	-	10.4µM	-
Cc1c(Cl)cccc1NC(=O)c1cc(-c2ccc(O)cc2)on1	.	-	.	.	.	.
O=C(CN1C(=O)C2C3CCC(C3)C2C1=O)N1CCN(Cc2ccccc2)CC1 (stereo not given)	-	-	-	-	-	-
Clc1ccc(CSc2nnc(-c3ccncc3)o2)cc1	-	-	-	-	-	-
CC(=O)c1ccc(C(=O)NC2CCCN(Cc3ccccc3F)C2)cc1 (stereo not given)	-	-	.	-	5.9µM	-
Cc1cc(C)n(-c2nnc(NCc3ccc(Cl)cc3)nn2)n1	-	.	-	-	2.1µM	?
COc1ccc(CNC(=O)c2ccc(C(C)C)cc2)cc1	46	-	157	-	-	-
O=C(Nc1nc2c(s1)CCCC2)c1ccc(S(=O)(=O)N2CCCc3ccccc32)cc1	10.3	-	-	-	10.4µM	?
C=C(C)CNC(=S)NNC(=O)c1ccc(Br)cc1	-	-	-	-	?	-
O=C(Nc1ccccc1C(=O)NC(Cc1ccccc1)C(=O)O)c1ccco1 (stereo not given)	-	-	-	-	-	-
COC(=O)c1ccc(COC(=O)C(CCS(C)(=O)=O)N2C(=O)c3ccccc3C2=O)cc1 (stereo not given)	-	-	-	-	6.57µM	-
SMILES	Cycloheximide cs	NS1 inh	Shiga toxin inh	Giardia FBPA inh	Pf growth 96h	Pf growth 48h
CC(=O)c1ccc(NC(=O)C(NC(=O)c2ccccc2)=C(C)C)cc1	-	.	-	-	-	-
CCn1nc(C)c(NC(=O)CC23CC4CC(CC(C4)C2)C3)c1C	-	-	-	-	8.28µM	-
CCCNC(C)(C)COC(=O)c1ccccc1	.	.	.	-	-	-
Cc1csc(NC(=O)c2c(-c3c(Cl)cccc3Cl)noc2C)n1	-	-	-	-	.	?
COc1cccc(OC)c1C(=O)Nc1nc2ccc(S(C)(=O)=O)cc2s1	-	-	-	-	-	-
O=C(CCc1nc2ccccc2c(=O)[nH]1)NNC(=O)COc1cccc(F)c1	.	.	.	.	-	-
CN(C)C(CNc1ncnc2sc3c(c12)CCCC3)c1ccco1 (stereo not given)	15	.	-	-	-	-
COc1ccc(-n2c(C)cc(C(=O)CN3C(=O)NC4(CCCc5sccc54)C3=O)c2C)cc1 (stereo not given)	-	-	-	-	4.65µM	?
Nc1nnc(-c2cc3ccccc3oc2=O)s1	44.3	.	152.4	-	.	-
CCOC(=O)c1cc(-c2ccccc2)sc1NC(=O)C(C)Sc1nnnn1C (stereo not given)	-	-	-	-	10µM	?
O=C(CN1C(=O)/C(=C\c2cccs2)SC1=S)Nc1cccc(C(=O)O)c1	-	-	52.7	-	?	-
Cn1c(N)c(C(=O)Nc2ccccc2F)sc1=S	9.0	-	-	-	-	-
COP(=O)(OC)c1nc(-c2ccccc2)oc1N1CCOCC1	-	-	-	-	-	-
Cc1ccc(S(=O)(=O)N2CCC(C(=O)OCC(=O)N(C)C3CCS(=O)(=O)C3)CC2)cc1C (stereo not given)	.	.	.	.	-	-
c1ccc(Nc2nc3ccccc3o2)cc1	33.2	-	119.3	-	-	.
CCN(CC)CCNC(=O)CCc1nnc2ccc(N3CCC(C)CC3)nn12	-	-	-	-	-	-
N#Cc1ccc(-c2cccnc2)nc1SCc1ccc(Cl)c(Cl)c1	-	-	-	-	?	9.3µM
CC(=O)N[C@H]1C(O[C@@H]2O[C@H](C[C@@H](O)[C@H]3O[C@@H](N4CCC(=O)NC4=O)[C@H](O)[C@@H]3O)[C@H](O)[C@H](O)[C@H]2NC(=O)/C=C/CCCCCCCCCCC(C)C)OC(CO)[C@@H](O)[C@@H]1O (stereo not given in full)	-	.	-	-	.	.
CCOc1ccc(/C=N/NC2=NCCCCC2)cc1	19.5	.	27.0	-	-	-
COc1ccc(-c2cnnc(N/N=C/c3ccc(O)c(OC)c3)n2)cc1	20	-	-	-	5.2µM	-
Cc1ccc(-c2nnc3ccc(SCC(=O)N4CCCc5ccccc54)nn23)cc1	-	-	-	-	10.4µM	?
CCc1nc(SCC(=O)Nc2ccc(Br)cn2)n[nH]1	-	-	-	.	-	-
Cc1cc(NS(=O)(=O)c2ccc(NC(=O)/C=C/c3ccc(C)o3)cc2)nc(C)n1	-	-	-	-	7.4µM	-
CCOc1ccc(S(=O)(=O)n2ccc(C)n2)c2ccccc12	-	-	-	-	?	10µM
FC(F)(F)c1cccc(NC(=S)NC2CCCC2)c1	-	-	-	-	-	?
SMILES	Cycloheximide cs	NS1 inh	Shiga toxin inh	Giardia FBPA inh	Pf growth 96h	Pf growth 48h
COc1ccc(C2C(C#N)=C(N)Oc3cc(O)ccc32)cc1Cl (stereo not given)	-	-	-	-	?	-
O=c1c2ccccc2nnn1Cc1ccc2ccccc2c1	25	-	-	-	-	-
O=C(OCC(=O)c1c[nH]c2ccccc12)c1cccc([N+](=O)[O-])c1	.	.	.	.	13µM	8.3µM
CC(C)(CO)CNC(=O)CCc1nnc(Cc2ccc(-c3ccccc3)cc2)o1	-	-	-	-	-	?
O=C(Nc1ccc(N2CCCC2)cc1)c1ccc2ccccc2c1	49	?	+	-	?	-
C[C@H](CN1c2ccccc2Sc2cccnc21)N(C)C	.	.	.	.	6µM	?
COC(=O)c1ccc(NC(=O)Nc2ccc(OC)cc2)cc1	-	-	60.0	-	-	-
Cc1ccc(OCC(=O)NCCNC(=O)c2cnccn2)cc1	-	-	-	-	?	-
COc1cc(OC)c2c(-c3cccc(-c4cccc(C)c4)c3)cc(=O)oc2c1	-	.	-	-	.	.
